# From PubChem BioAssay (NCATS)
# Values without a mark were called inactive. Inconclusive results are not listed. Entries that show only a call come without a potency. Activity calls are given as the source filed them. Calls come from the whole dose curve; as a rule, active = well fitted curve in the direction sought with a large enough effect; inconclusive = small, poorly fitted or top-dose-only effect, or another doubt; inactive = no such curve, though single readings can be large; an effect the other way counts as inactive or inconclusive.
# Tests used:
# [1] = qHTS to identify inhibitors of the type 1 interferon - major histocompatibility complex class I in skeletal muscle: primary screen against the NCATS Pharmaceutical Collection (AID 1347407);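 note: luminescence of HiBiT knocked into endogenous HLA-B as interferon-induced MHC class I level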
# How it was run: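 Luminescence from HiBiT-tagged endogenous HLA-B*08:01 served as the read-out of IFN-beta-induced MHC class I in CRISPR-engineered C25cl48 myoblasts. Cells received 4 ng/ml IFN-beta plus compound (high final 46 uM, […]) for 24 h.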
# [2] = target: Protein phosphatase 1D (Homo sapiens) (UniProt O15297); assay: RapidFire Mass Spectrometry qHTS Assay for Modulators of WT P53-Induced Phosphatase 1 (WIP1) (AID 1347424);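 note: amount of dephosphorylated VEPPL-S-QETFS peptide product formed by WIP1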; note: potency is the fitted concentration of half-maximal effect; for activity change, negative = inhibition: series mostly up to about 63 µM
# How it was run: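 10 nM WIP1 preincubated with compounds 1 hr at room temperature in pH 7.5 Tris buffer with 30 mM MgCl2, 1 mM TCEP; 2 uM VEPPL-pS-QETFS phosphopeptide for 5 min, formic acid quench; dephosphorylated product quantified by RapidFire MS against labelled standard.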
# [3] = target: Protein phosphatase 1D (Homo sapiens) (UniProt O15297); assay: Rhodamine-PBP qHTS Assay for Modulators of WT P53-Induced Phosphatase 1 (WIP1) (AID 1347425)
# How it was run: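 The read-out is the change in Rhodamine-PBP fluorescence (f1 - f0, ex 525/em 598 nm) as Pi is released, read each minute for 11 min. Final reaction: 5 nM WIP1, 10 uM phosphopeptide VEPPL-pS-QETFS, 10 uM Rh-PBP, 50 mM Tris-HCl pH 7.5, 30 mM MgCl2. Compound was preincubated with enzyme for 1 hour at room temperature.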
# [4] = qHTS for inhibitors of adenylyl cyclases using a fission yeast platform: a pilot screen against the NCATS LOPAC library (AID 1347410)
# How it was run: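 Fission yeast qHTS: CHP2027 cells (AC9-GNAS-PDE4D2, fbp1-GFP), 5x10^6 cells/mL working density, EMM + His/Lys/Ura; LOPAC at up to 57 µM final; 18 h dark, 30C; GFP by laser cytometry. DPI positive control, DMSO vehicle.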
# Chain of Protein phosphatase 1D (Homo sapiens) (O15297 whole entry, looked up): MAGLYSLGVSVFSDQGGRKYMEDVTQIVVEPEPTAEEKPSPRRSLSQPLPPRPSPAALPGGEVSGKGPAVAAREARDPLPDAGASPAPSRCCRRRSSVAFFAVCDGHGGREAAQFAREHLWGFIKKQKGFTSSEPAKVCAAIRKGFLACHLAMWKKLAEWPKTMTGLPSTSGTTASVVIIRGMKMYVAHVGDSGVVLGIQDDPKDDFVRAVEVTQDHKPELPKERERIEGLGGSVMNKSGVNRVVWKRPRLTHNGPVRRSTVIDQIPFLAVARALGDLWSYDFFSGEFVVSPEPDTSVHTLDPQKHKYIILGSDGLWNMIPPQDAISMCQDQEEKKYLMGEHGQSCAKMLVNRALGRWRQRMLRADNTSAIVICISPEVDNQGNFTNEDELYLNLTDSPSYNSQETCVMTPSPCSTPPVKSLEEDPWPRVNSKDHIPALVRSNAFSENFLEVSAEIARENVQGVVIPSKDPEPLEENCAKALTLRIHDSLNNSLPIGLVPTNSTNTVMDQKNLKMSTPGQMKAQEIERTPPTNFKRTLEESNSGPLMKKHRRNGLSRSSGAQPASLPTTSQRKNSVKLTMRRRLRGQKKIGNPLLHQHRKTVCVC
smiles,measurement,setting,value
CO[C@@]1(NC(=O)Cc2cccs2)C(=O)N2C(C(=O)O)=C(COC(N)=O)CS[C@@H]21,Potency,[1],inactive
same,Potency,[2],inactive
same,outcome,[3],inactive
CCCCCCCCCCCC(=O)[O][Sn]([CH2]CCC)([CH2]CCC)[O]C(=O)CCCCCCCCCCC,Potency,[1],inactive
same,Potency,[2],inactive
Oc1c(Br)cc(Br)c2cccnc12,Potency,[1],inactive
same,Potency,[2],inactive
same,outcome,[3],inactive
C=CCCCCCCCCC(=O)O,Potency,[1],inactive
same,Potency,[2],inactive
same,outcome,[3],inactive
CCCOC(=O)c1ccc(O)cc1,Potency,[1],inactive
same,Potency,[2],inactive
same,outcome,[3],inactive
O=C(/C=C/c1ccccc1)NCCO,Potency,[1],inactive
same,Potency,[2],inactive
same,outcome,[3],inactive
CC(=O)SCC(CC(=O)c1ccc(C)cc1)C(=O)O (configuration not stated),Potency,[1],inactive
same,Potency,[2],inactive
same,outcome,[3],inactive
CCCCCCCC/C=C/C(=O)O,Potency,[1],inactive
same,Potency,[2],inactive
same,outcome,[3],inactive
Nc1ccc(C(=O)O)c(O)c1,Potency,[1],inactive
same,Potency,[2],inactive
same,outcome,[3],inactive
CC(C)(C)c1nnc(NS(=O)(=O)c2ccc(N)cc2)s1,Potency,[1],inactive
same,Potency,[2],inactive
O=C(O)/C=C\C(=O)O,Potency,[1],inactive
same,Potency,[2],inactive
same,outcome,[3],inactive
CN(C)CCn1nnnc1SCC1=C(C(=O)O)N2C(=O)[C@@H](NC(=O)Cc3csc(N)n3)[C@H]2SC1,Potency,[1],inactive
same,Potency,[2],inactive
same,outcome,[3],inactive
Cc1ccc(O)c(-n2nc3ccccc3n2)c1,Potency,[1],inactive
same,Potency,[2],inactive
same,outcome,[3],inactive
c1ccc2sc(SN3CCOCC3)nc2c1,Potency,[1],inactive
same,Potency,[2],inactive
same,outcome,[3],inactive
Cc1ccc(C(=O)c2ccc(CC(=O)O)n2C)cc1,Potency,[1],inactive
same,Potency,[2],inactive
same,outcome,[3],inactive
CC(C(=O)O)c1ccc(C(=O)c2cccs2)cc1 (configuration not stated),Potency,[1],inactive
same,Potency,[2],inactive
same,outcome,[3],inactive
O=C(CS)Nc1ccccc1,Potency,[1],inactive
same,Potency,[2],inactive
same,outcome,[3],inactive
O=C(OCc1ccccc1)c1ccccc1,Potency,[1],inactive
same,Potency,[2],inactive
same,outcome,[3],inactive
c1ccc2sc(SSc3nc4ccccc4s3)nc2c1,Potency,[1],inactive
same,Potency,[2],inactive
same,outcome,[3],inactive
Nc1cc(-c2ccncc2)c[nH]c1=O,Potency,[1],inactive
same,Potency,[2],22.4 µM (active)
COc1ccc(-c2cc(=S)ss2)cc1,Potency,[1],inactive
same,Potency,[2],inactive
N=C(N)N,Potency,[1],inactive
same,Potency,[2],inactive
same,outcome,[3],inactive
C/C(=N\O)c1ccc(OCC(=O)N2CCCCC2)cc1,Potency,[1],inactive
same,Potency,[2],inactive
same,outcome,[3],inactive
O=C(O)Cc1ccc2c(c1)C(=O)c1ccccc1CO2,Potency,[1],inactive
same,Potency,[2],inactive
same,outcome,[3],inactive
Nc1ccc(O)c([N+](=O)[O-])c1,Potency,[1],inactive
same,Potency,[2],35.5 µM (active)
C#CC1(O)CC[C@H]2[C@@H]3CCC4=CCCC[C@@H]4[C@H]3CC[C@@]21C (some centres not stated),Potency,[1],inactive
same,Potency,[2],inactive
same,outcome,[3],inactive
Cc1c(C(=O)O)c(O)cc2c1C(=O)c1c(O)c([C@@H]3O[C@H](CO)[C@@H](O)[C@H](O)[C@H]3O)c(O)c(O)c1C2=O,Potency,[1],inactive
same,Potency,[2],inactive
same,outcome,[3],inactive
COc1ccnc2c1CCCCC2S(=O)c1nc2ccccc2[nH]1 (configuration not stated),Potency,[1],inactive
same,Potency,[2],inactive
same,outcome,[3],inactive
CN1CCN(c2cc3c(nn2)Oc2ccccc2N3C)CC1,Potency,[1],inactive
same,Potency,[2],inactive
same,outcome,[3],inactive
NCCO,Potency,[1],inactive
same,Potency,[2],inactive
same,outcome,[3],inactive
O=C(O)Cc1ccc(-c2ccccc2)cc1,Potency,[1],inactive
same,Potency,[2],inactive
same,outcome,[3],inactive
Clc1ccccc1-c1nc(-c2ccncc2)no1,Potency,[1],inactive
same,Potency,[2],inactive
same,outcome,[3],inactive
Nc1ccc(O)c(C(=O)O)c1,Potency,[1],inactive
same,Potency,[2],17.8 µM (active)
Cc1ccc2c(n1)Oc1ccc(C(C)C(=O)OCC(=O)N(C)C)cc1C2 (configuration not stated),Potency,[1],inactive
same,Potency,[2],inactive
same,outcome,[3],inactive
COc1cc(NC(C)CCCN)c2ncccc2c1 (configuration not stated),Potency,[1],inactive
same,Potency,[2],inactive
O=C(O)Cc1cccc(-c2cc(CCCCCCc3ccc(O[C@H]4O[C@H](CO)[C@@H](O)[C@H](O)[C@@H]4O)c(-c4cccc(CC(=O)O)c4)c3)ccc2O[C@H]2O[C@H](CO)[C@@H](O)[C@H](O)[C@@H]2O)c1,"activity change, negative = inhibition",[1],-3.38% [at 0.727 µM]
same,"activity change, negative = inhibition",[2],-6.57% [at 0.505 µM]
same,"activity change, negative = inhibition",[3],-0.323% [at 0.575 µM]
COC1=C(OC)C(=O)c2ccccc2C1=O,outcome,[4],inactive
CCOC(=O)c1ccccc1O,Potency,[1],inactive
same,Potency,[2],inactive
same,outcome,[3],inactive
C#C[C@]1(O)CC[C@H]2[C@@H]3CCC4=Cc5oncc5CC4(C)[C@H]3CCC21C (some centres not stated),outcome,[4],inactive
CCCCCCOc1ccccc1C(N)=O,Potency,[1],inactive
same,Potency,[2],inactive
same,outcome,[3],inactive
COc1cc2c3cc1Oc1cc(ccc1O)C[C@@H]1c4c(cc(OC)c(O)c4Oc4ccc(cc4)C[C@@H]3N(C)CC2)CC[N+]1(C)C,Potency,[1],inactive
same,Potency,[2],inactive
same,outcome,[3],inactive
N=C1N=C(N)c2cc3ccccc3cc21,Potency,[1],inactive
same,Potency,[2],inactive
same,outcome,[3],inactive
C=C[C@@H]1CN2CC[C@@H]1C[C@H]2[C@H](O)c1ccnc2ccc(OC)cc12,outcome,[4],inactive
CC(C)Cc1ccc([C@H](C)C(=O)O)cc1,outcome,[4],inactive
